The source of these data is PubChem BioAssay (NCATS).

SMILES strings stand for the structures. Records with an inconclusive call do not appear. Activity calls are given as the source filed them. Unless noted, calls come from the whole dose curve; as a rule, active = well fitted curve in the direction sought with a large enough effect; inconclusive = small, poorly fitted or top-dose-only effect, or another doubt; inactive = no such curve, though single readings can be large; an effect the other way counts as inactive or inconclusive.

Test [1] can be described thus: AP1 Signaling Pathway (AID 357; active = well fitted curve in either direction with a large enough effect, not every such curve was filed as active;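 note: ME-180 reporter cells stimulated with EGF at its EC50 level; % is set by controls: 0 for no effect and ±100 for the full control effect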). Put shortly: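 A ratiometric CCF4 readout (405 nm excitation; 460 and 530 nm emission) quantified AP-1-driven beta-lactamase in ME-180 cells after 5 h with compound and EC50 EGF; AC50 values were derived for activators and inhibitors.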
Test [2] deals with Cytochrome P450 1A2 (Homo sapiens) (UniProt P05177). In words: p450-cyp1a2 (AID 410; calls by dose curve; note: potency is the fitted concentration of half-maximal effect;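 for activity change, negative = inhibition: -100% = full effect of reference inhibitor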). The procedure, abridged:
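Inhibition was calculated relative to 57 uM furafylline (full inhibition). The reaction used human CYP1A2 at 20nM with Luciferin-ME at its Km, 100uM, driven by an NADPH-regenerating system for 60 min at room temperature.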

Test [3] can be described thus: Stat Signaling Pathway (AID 446; active = well fitted curve in either direction with a large enough effect, not every such curve was filed as active;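 note: ME-180 cervical cancer cells given 40 pM IL-6 alongside compound; SIE-controlled beta-lactamase reporter measured as 460/530 nm FRET emission ratio; % is set by controls: 0 for no effect and ±100 for the full control effect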). Put shortly: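 ME-180 SIE-bla cells; overnight plating; cpd + IL-6 40 pM, 5 h, 37 C; LiveBLAzer 2.5 h RT; 460/530 nm emission ratio. Normalized to 300 pM IL-6 and 125 nM JAK inhibitor controls.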
For test [4], the target named is Glucocorticoid receptor (Homo sapiens) (UniProt P04150). In words: GR-EFC Redistribution (AID 451; calls by dose curve; note: potency is the fitted concentration of half-maximal effect). To be noted: CHO-K1 GR-EFC translocation, beta-gal luminescence, 2 h. Put shortly: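 Translocation of GR-ED fusion to nuclear EA restores b-gal, read by luminescence after 1 h room-temperature detection. Engineered CHO-K1 biosensor cells, 1,000/well, exposed 2 h at 37 C to titrations up to 46 uM final.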
Sequence of Glucocorticoid receptor (Homo sapiens) (P04150 whole entry, looked up, the tested form may be a part): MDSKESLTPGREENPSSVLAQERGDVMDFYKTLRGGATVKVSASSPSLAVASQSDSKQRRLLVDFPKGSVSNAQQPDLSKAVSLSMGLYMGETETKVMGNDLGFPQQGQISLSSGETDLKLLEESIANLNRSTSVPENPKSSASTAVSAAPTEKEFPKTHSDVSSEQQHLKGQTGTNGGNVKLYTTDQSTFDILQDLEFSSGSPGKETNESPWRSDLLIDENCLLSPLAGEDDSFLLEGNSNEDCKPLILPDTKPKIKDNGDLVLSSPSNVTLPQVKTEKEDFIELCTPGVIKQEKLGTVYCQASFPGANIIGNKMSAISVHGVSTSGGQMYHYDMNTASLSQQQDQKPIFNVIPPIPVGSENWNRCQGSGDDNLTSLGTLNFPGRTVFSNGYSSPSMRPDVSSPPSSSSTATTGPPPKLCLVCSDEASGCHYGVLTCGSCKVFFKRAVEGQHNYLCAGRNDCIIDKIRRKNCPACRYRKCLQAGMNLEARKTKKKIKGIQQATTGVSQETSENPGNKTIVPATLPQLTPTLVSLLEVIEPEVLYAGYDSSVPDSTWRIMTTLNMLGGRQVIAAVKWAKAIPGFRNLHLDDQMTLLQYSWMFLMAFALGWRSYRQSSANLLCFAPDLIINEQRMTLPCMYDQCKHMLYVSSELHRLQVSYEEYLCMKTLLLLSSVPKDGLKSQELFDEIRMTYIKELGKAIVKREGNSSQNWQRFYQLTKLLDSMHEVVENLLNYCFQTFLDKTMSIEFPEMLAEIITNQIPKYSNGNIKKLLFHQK

Test [5] concerns the target Mitogen-activated protein kinase 10 (Mus musculus) (UniProt Q61831). Kind of test: JNK3 AlphaScreen Assay (AID 530; active = well fitted curve in either direction with a large enough effect, not every such curve was filed as active;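 note: kinase came from lysate of stimulated human HepG2 cells; signal reports phosphorylation of biotinylated GST-cJun 1-79 at Ser73 with 10 µM ATP; % is set by controls: 0 for no effect and ±100 for the full control effect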). The procedure, abridged: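 Room-temperature AlphaScreen kinase assay; pre-activated HepG2 lysate as JNK3 source, biotin-GST-cJun(1-79) substrate, 10 uM ATP, compound 15 min preincubation.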
The nature of test [6]: qHTS Assay for Lipid Storage Modulators (AID 1519; calls by dose curve). To be noted: Drosophila S3 cells, BODIPY lipid droplet/cell ratio, laser cytometry, cells loaded with oleic acid. Put shortly:
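Cells seeded at 5,000 per well were treated with compounds over a concentration series and loaded with oleic acid (400 uM, as added). Lipid droplet fluorescence (488 nm excitation, 500-530 nm channel) was read by laser-scanning cytometry and normalized to 20 uM Triacsin C.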
Background: Quantitative high-throughput screening tests each substance at several concentrations.

The target of test [7] is Ubiquitin carboxyl-terminal hydrolase 1 (Homo sapiens) (UniProt O94782). Kind of test: Inhibitors of USP1/UAF1: Pilot qHTS (AID 504865).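 Note: rhodamine fluorescence freed from ubiquitin-rhodamine substrate followed over time; top concentration of the series differs between compounds; % is set by controls: 0 for no effect and ±100 for the full control effect; nearly all actives have a fitted effect of over 35% in size.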 The procedure, abridged:
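Deubiquitinase activity followed as kinetic rhodamine fluorescence release from 150 nM Ub-Rho. 1 nM USP1/UAF1 with compound, after 15 min room-temperature preincubation, in HEPES pH 7.8 buffer containing TCEP, EDTA, BSA and Tween-20.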

Test [8] addresses Glucocorticoid receptor (Homo sapiens) (UniProt P04150). In words: GR-GFP Redistribution (AID 450;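 active = compounds whose dose series gives a full or clear partial fitted curve of increased nuclear translocation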; note: potency is the fitted concentration of half-maximal effect). Particulars: U2OS GR-GFP nuclear translocation, laser cytometry, 2 h.
The nature of test [9]: NFAT Signaling Pathway (AID 444; active = well fitted curve in either direction with a large enough effect, not every such curve was filed as active;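 note: carbachol stimulus at about its EC50 of 1 µM final; % is set by controls: 0 for no effect and ±100 for the full control effect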). To be noted: Jurkat NFAT-bla M1, carbachol, beta-lactamase ratio, 5 h; at 17.2 µM (top of the series) unless noted. Put shortly: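 Read-out: CCF4 FRET ratio (460 nm/530 nm) after 1 h RT dye loading, used for %activity and AC50 from titration series. Cells: Jurkat NFAT-β-lactamase/M1 line, treated with compound plus 1 uM carbachol for 5 h, 37 °C.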

Test [10] deals with 3',5'-cyclic-AMP phosphodiesterase 4B (Homo sapiens) (UniProt Q07343). Kind of test: qHTS Assay for Inhibitors of PDE-IV (AID 607; active = well fitted activation curve with a large enough effect in the main read-out, with a control signal flat, not every such curve was filed as active; note: % of control where 0% means no effect). Put shortly:
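ACTOne HEK293 cells carry a modified cAMP-gated CNG channel and express endogenous PDE4; plated 1000 cells/well, compounds up to 22.9 uM final. Membrane-potential dye fluorescence (ex 535/em 590) was read; parental cells received 10 uM forskolin + 100 uM RO 20-1724.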

In test [11] the target is ATP-dependent 6-phosphofructokinase (Trypanosoma brucei brucei) (UniProt O15648). Kind of test: qHTS Assay to Find Inhibitors of T. brucei phosphofructokinase: hit validation (AID 492961). Put shortly: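 Measures ADP output of PFK (1.25 nM) at 0.1 mM ATP, 0.5 mM F6P, pH 8.0 TEA buffer with 5 mM MgCl2. No-enzyme wells define full inhibition; uninhibited enzyme wells define zero.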
Sequence of ATP-dependent 6-phosphofructokinase (Trypanosoma brucei brucei) (O15648 whole entry, looked up): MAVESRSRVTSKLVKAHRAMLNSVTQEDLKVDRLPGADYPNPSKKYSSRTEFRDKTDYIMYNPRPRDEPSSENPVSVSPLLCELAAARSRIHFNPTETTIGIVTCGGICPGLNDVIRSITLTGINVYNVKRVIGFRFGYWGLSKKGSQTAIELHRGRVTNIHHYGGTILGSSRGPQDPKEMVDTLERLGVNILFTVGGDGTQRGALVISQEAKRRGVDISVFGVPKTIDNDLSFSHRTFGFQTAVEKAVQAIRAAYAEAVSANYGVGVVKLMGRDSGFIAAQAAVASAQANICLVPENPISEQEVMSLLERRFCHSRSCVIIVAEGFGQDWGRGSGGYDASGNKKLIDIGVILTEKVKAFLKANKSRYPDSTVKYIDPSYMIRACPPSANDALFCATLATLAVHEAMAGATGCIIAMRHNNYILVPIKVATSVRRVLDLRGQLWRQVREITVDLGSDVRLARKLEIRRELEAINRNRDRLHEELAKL

Test [12] has as its target Luciferin 4-monooxygenase (Photinus pyralis) (UniProt P08659). In words: Biochemical firefly luciferase enzyme assay for NPC (AID 624030).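 Note: purified P. pyralis luciferase at 10 nM with luciferin and ATP substrate; 0% = DMSO and -100% = full luciferase inhibition by PTC124 control; nearly all actives have a fitted effect of over 70% in size.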 The procedure, abridged: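 Direct inhibition of firefly luciferase enzyme (10 nM final, 50 mM Tris Acetate) assessed by luminescence within 5 minutes. Percent activity scaled between DMSO and PTC124 positive control, with concentration-effect curves classified by fit quality and response.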

Test [13] can be described thus: qHTS profiling for inhibitors of Plasmodium falciparum proliferation (AID 504749).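 Note: 0% = DMSO vehicle and full inhibition = artemisinin control; nearly all actives have a fitted effect of over 60% in size.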 Particulars: P. falciparum in erythrocytes, SYBR Green DNA, 72 h. The procedure, abridged:
(§1)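 Three-day growth assay of blood-stage parasites in erythrocytes (0.3% parasitemia, 2.5% hematocrit) at 37 C, 5% CO2, quantified by SYBR Green DNA staining after overnight detergent lysis.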

A further test relates to C2A. The description is as above. Particulars: P. falciparum in erythrocytes, SYBR Green DNA, 72 h; series mostly up to 12.8 µM. Put shortly:
as §1

A further test relates to CP191. Described as above. To be noted: P. falciparum in erythrocytes, SYBR Green DNA, 72 h; series mostly up to 12.8 µM. Put shortly:
as §1

The test system of the next test is CP238. The description is as above. To be noted: P. falciparum in erythrocytes, SYBR Green DNA, 72 h; series mostly up to 12.8 µM. The procedure, abridged: as §1
Another test concerns CP256. The test is described as above. To be noted: P. falciparum in erythrocytes, SYBR Green DNA, 72 h; series mostly up to 12.8 µM. The procedure, abridged:
as §1

Another test concerns FAB9. The description is as above. Particulars: P. falciparum in erythrocytes, SYBR Green DNA, 72 h; series mostly up to 12.8 µM. The procedure, abridged: as §1
A further test has as its system JCK. The test is described as above. To be noted: P. falciparum in erythrocytes, SYBR Green DNA, 72 h; series mostly up to 12.8 µM. Put shortly: as §1
The next test concerns SC27B. The test is described as above. To be noted: P. falciparum in erythrocytes, SYBR Green DNA, 72 h; series mostly up to 12.8 µM. The procedure, abridged: as §1
Setting [14] is: measured here: cell count channel max response.
Setting [15] is: measured here: lipid channel max response.

Sequence of Cytochrome P450 1A2 (Homo sapiens) (P05177 whole entry, looked up): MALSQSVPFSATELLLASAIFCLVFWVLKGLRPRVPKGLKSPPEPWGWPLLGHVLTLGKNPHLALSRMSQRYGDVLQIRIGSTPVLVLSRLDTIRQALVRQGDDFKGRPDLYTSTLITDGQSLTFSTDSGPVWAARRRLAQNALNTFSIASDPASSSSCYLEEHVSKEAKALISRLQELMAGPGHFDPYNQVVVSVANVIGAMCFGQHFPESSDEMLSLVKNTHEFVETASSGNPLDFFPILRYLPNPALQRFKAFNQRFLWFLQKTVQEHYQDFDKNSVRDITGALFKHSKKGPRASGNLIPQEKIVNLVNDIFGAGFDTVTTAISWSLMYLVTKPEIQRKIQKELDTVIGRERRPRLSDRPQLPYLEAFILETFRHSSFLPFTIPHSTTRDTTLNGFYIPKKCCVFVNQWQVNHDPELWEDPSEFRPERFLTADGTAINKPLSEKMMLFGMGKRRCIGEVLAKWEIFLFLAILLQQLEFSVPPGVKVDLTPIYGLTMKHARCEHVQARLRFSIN
Sequence of 3',5'-cyclic-AMP phosphodiesterase 4B (Homo sapiens) (Q07343 whole entry, looked up): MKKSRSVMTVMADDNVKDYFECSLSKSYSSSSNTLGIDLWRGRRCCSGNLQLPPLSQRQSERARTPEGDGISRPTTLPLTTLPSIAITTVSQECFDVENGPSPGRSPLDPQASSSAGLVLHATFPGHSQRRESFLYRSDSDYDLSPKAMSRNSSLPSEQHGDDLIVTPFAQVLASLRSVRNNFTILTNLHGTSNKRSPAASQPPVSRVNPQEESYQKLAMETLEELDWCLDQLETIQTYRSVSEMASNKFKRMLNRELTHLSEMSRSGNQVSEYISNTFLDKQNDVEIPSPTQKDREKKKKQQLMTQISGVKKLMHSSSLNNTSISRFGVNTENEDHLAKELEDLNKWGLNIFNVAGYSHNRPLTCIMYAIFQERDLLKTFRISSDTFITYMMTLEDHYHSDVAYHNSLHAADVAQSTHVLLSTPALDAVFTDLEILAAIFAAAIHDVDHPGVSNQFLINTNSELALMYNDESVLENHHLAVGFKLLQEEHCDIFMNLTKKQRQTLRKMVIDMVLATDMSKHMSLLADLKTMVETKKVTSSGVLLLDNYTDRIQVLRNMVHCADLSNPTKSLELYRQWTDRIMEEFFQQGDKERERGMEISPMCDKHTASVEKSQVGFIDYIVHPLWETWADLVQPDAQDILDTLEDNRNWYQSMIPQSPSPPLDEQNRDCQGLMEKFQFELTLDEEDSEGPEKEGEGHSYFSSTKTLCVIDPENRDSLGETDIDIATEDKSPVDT
Sequence of Ubiquitin carboxyl-terminal hydrolase 1 (Homo sapiens) (O94782 whole entry, looked up): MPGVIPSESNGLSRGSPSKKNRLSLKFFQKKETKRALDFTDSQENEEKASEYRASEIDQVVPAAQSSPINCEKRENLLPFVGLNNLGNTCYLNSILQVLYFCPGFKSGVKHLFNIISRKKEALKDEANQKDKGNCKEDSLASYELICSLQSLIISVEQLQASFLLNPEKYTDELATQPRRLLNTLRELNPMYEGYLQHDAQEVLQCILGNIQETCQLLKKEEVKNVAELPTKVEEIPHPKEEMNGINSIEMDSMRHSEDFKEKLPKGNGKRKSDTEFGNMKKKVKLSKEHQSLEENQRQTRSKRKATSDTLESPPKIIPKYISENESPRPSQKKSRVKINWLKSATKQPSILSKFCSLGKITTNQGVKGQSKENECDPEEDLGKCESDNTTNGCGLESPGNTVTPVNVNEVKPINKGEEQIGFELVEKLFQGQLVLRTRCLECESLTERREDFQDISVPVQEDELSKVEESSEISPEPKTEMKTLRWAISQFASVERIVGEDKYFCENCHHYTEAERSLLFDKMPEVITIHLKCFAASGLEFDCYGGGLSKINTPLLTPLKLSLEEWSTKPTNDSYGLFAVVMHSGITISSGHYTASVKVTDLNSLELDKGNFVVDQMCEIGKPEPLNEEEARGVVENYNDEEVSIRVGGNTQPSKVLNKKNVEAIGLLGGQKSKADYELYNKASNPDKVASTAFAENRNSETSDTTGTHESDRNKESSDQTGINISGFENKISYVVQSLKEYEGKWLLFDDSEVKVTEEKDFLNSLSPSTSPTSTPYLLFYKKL
Sequence of Luciferin 4-monooxygenase (Photinus pyralis) (P08659 whole entry, looked up): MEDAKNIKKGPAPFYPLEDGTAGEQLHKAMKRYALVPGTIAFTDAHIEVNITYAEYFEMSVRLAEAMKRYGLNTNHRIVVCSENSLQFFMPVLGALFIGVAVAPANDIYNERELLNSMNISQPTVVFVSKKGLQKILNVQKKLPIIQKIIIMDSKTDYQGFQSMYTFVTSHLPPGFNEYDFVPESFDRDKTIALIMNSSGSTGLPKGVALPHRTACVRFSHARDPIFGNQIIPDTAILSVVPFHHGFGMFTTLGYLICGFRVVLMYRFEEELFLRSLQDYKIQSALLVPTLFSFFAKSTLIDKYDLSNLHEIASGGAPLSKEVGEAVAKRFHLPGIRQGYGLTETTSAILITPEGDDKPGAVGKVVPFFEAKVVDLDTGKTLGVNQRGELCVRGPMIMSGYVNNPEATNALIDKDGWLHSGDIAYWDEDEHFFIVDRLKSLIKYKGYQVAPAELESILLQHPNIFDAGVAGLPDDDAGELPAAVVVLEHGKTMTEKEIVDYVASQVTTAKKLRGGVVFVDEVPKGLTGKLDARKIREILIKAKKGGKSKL

As to `CN1CCCN([C@@H](c2ccccc2)c2ccc(Cl)cc2)CC1`, the molecule was classed as inactive in test [1] and in test [3]. The Potency entry in [2], in [5] and in test [7] was “inactive” throughout. The Potency in [4] is > 20.6 µM (inactive). For the same molecule, the activity change, negative = inhibition in test [6] (at 25.7 µM (top of the series)) was -4.42% (inactive). The results for the max response in [6] (setting [14]) and in test [6] (setting [15]) were 4.14% and 1.38%, respectively.

Turning to `CS(=O)(=O)Nc1cccc(-c2nc(Nc3ccccc3)c3ccccc3n2)c1`, the molecule was classed as inactive in test [1]. Further, the Potency was 0.794 µM (active) in [2], > 46 µM (inactive) in test [8] and > 46 µM (inactive) in [4]. Besides, the Potency entry in test [5] is “inactive”. In [6] (at 57.5 µM (top of the series)), the activity change, negative = inhibition is 7.97% (inactive). Further, the values for the max response in test [6] (setting [14]) and in test [6] (setting [15]) were -5.28% and 2.43%, respectively.

`CC(=O)O[C@H]1C[C@@]2(C)[C@H](C[C@@H](O)[C@H]3[C@@]4(C)CC[C@@H](O)[C@@H](C)[C@H]4CC[C@@]32C)C1=C(CCC=C(C)C)C(=O)O`: the outcome in test [1], in [3], in test [10] and in [11] was inactive. In addition, the activity change, negative = inhibition in [9] was -11.2% (inactive); in test [6] (at 25.7 µM (top of the series)), -3.43% (inactive). For the same molecule, the Potency in test [8] and in test [4] was > 20.6 µM (inactive) throughout. For the same molecule, the max response in test [6] (setting [14]) was -3.61%; in [6] (setting [15]), -6.42%. Also, the Potency result (in test [7]; in test [12]; in the test on C2A; in the test on CP191; in the test on CP238; in the test with CP256) was “inactive” each time. Further, the Potency entry in the test on FAB9, with JCK and in the test with SC27B was “inactive” in each case. The activity, negative = inhibition in test [13] (at 28.7 µM (top of the series), parasite line A) is 7.93% (inactive); in test [13] (at 28.7 µM (top of the series), parasite line B), 2.16% (inactive).

Turning to `CC(C)(C)NC(=O)[C@@H]1CC[C@@H]2[C@@H]3CC[C@@H]4NC(=O)C=C[C@@]4(C)[C@H]3CC[C@]21C`, the molecule was called inactive in [1], in test [3], in test [10] and in test [11]. Further, the results for the activity change, negative = inhibition in [9] and in [6] (at 25.7 µM (top of the series)) were 3.14% (inactive) and -1.87% (inactive), respectively. The Potency in test [8] and in test [4] was > 20.6 µM (inactive) each time. Also, the Potency result (in test [5]; in test [7]; in test [12]; in the test with C2A; in the test on CP191; in the test with CP238) was “inactive” each time. The Potency result with CP256, in the test with FAB9, in the test with JCK and in the test with SC27B was “inactive” throughout. The max response in [6] (setting [14]) is -11.6%; in [6] (setting [15]), -13.3%. The activity, negative = inhibition in [13] (at 12.8 µM (top of the series), parasite line A) is 6.77% (inactive); in test [13] (at 12.8 µM (top of the series), parasite line B), -2.48% (inactive).

In the case of `c1ccc(CNc2ncnc3nc[nH]c23)cc1`, the molecule was called inactive in test [1], in test [3] and in test [10]. The activity change, negative = inhibition was 7.66% (inactive) in [9] and -0.17% (inactive) in test [6] (at 25.7 µM (top of the series)). In addition, the Potency in test [8] and in test [4] was > 20.6 µM (inactive) in each case. Also, the Potency result in [5] and in test [7] was “inactive” throughout. Further, the max response in test [6] (setting [14]) was -13.8%; in test [6] (setting [15]), -12.9%.

On to `CN1CCC2(CC1)CCN(C(=O)c1ccncc1)CC2`, for which the molecule was classed as inactive in [1] and in test [10]. Besides, the Potency result in [2] and in test [5] was “inactive” each time. Also, in test [6] (at 57.5 µM (top of the series)), the activity change, negative = inhibition was -3.65% (inactive). Moreover, the figures for the max response in test [6] (setting [14]) and in test [6] (setting [15]) were 10.6% and 6.89%, respectively.
